Screens (PubChem BioAssay)
Only some compounds are listed: those with a hit (about 2.6% of all), similar ones and a draw of the others.
Exocytosis inh: blocks lytic granule exocytosis | actives 0.66% (n = 360,000) | TALL-104 LAMP-1 surface exposure, flow cytometry; cells stimulated with thapsigargin and PMA | inhibition, % at 10 µM;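 active means inhibition above about 55%, limit read from the data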
Platelet DG rel: platelet dense granule release activity; actives 0.22% (n = 300,000); inhibition, %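 (compounds screened at 7.5 µM in platelet-rich plasma)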; human platelet-rich plasma, SFLLRN dense granule ATP release, luminescence;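 active means mean replicate score, as percent of positive control, at or above 50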
ABHD5-PLIN5 inh: inhibitors of human ABHD5-perilipin-5 interaction; Q00G26+Q8WTS1; Split G. princeps luciferase complementation, luminescence, 4 h; inhibition, % at 4 µM; actives 0.78% (n = 360,000);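 active means inhibition above the mean inhibition across every tested compound plus 3 SD, cut at about 22% in these data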;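 further: 0% = DMSO only wells and the 100% control is not disclosed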
Target sequence (Q00G26 whole entry, looked up): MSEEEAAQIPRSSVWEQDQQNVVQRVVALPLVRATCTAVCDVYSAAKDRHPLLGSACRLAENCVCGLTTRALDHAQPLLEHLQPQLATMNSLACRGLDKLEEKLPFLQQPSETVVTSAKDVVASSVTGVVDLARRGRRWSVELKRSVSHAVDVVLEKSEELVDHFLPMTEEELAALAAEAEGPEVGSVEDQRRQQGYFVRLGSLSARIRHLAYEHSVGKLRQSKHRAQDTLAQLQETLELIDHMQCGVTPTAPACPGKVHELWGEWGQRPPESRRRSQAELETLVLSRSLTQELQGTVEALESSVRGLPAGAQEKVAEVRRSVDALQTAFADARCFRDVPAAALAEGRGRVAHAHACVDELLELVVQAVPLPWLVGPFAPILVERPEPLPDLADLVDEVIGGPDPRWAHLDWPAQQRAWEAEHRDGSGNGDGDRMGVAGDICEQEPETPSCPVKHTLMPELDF
Target sequence (Q8WTS1 whole entry, looked up): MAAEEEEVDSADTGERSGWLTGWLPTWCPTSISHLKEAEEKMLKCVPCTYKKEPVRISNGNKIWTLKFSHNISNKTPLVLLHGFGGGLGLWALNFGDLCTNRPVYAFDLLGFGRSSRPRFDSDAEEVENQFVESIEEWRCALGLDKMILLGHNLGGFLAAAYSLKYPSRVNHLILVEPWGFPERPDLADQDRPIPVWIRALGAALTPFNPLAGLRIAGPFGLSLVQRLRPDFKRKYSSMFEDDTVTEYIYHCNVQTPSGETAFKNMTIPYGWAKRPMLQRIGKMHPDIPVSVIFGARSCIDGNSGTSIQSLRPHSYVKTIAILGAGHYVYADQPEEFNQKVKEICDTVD
Rce1 inh: blocks yeast Ras-converting enzyme. calls only. Q03530. yeast membranes, quenched prenylated peptide cleavage fluorescence. actives 0.27% (n = 290,000);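 active means fall in fluorescence gain of 50% or more versus controls, with final raw signal at or below 3038400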;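 further: plate controls were neutral control wells for no effect and wells lacking membranes for full effect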
M18AAP inhibitor: PfM18AAP enzyme inhibition | recombinant PfM18AAP, H-Glu-NHMec fluorogenic cleavage | inhibition, % at 7.35 µM | actives 1.2% (n = 290,000) | AID 1822;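 active means inhibition above the campaign mean inhibition over all tested compounds plus 3 SD, cut at about 28% in these data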;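 further: 0% = plate median of test compound wells and 100% = 2 mM ZnCl2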
* hit, by the source's call; i = inactive; u = inconclusive; x = no result shown; + = active, no number.

SMILES | Exocytosis inh | Platelet DG rel | ABHD5-PLIN5 inh | Rce1 inh | M18AAP inhibitor
CCC(Cc1ccccc1)NS(=O)(=O)c1c(C)nc2sccn2c1=O (configuration not stated) | -5 | 58* | 1 | i | -1
Cc1ccc(NC(=O)c2ccc(CSc3nnnn3C)cc2)cc1 | 1 | 5 | 2 | i | 2
CCCCn1c(N)c(N(CCC(C)C)C(=O)C(C)N2C(=O)c3ccccc3C2=O)c(=O)[nH]c1=O (configuration not stated) | 0 | 12 | 2 | i | x
CCN(CC)C(=O)CSc1nc2cc3c(cc2c(=O)n1Cc1ccc2c(c1)OCO2)OCO3 | -1 | 13 | -2 | i | -4
COC(=O)C1=CN(CC2CCCO2)C=C(C(=O)OC)C1c1cccc(O)c1 (configuration not stated) | -1 | 2 | 2 | + | 4
CN(C)CCNc1ncnc2oc(-c3ccccc3)c(-c3ccccc3)c12 | 45 | 0 | 15 | + | 1
Cc1ccccc1/C=C/C12NC(=O)CN1c1ccccc1C2(C)C (configuration not stated) | -6 | -5 | 0 | i | -6
COC(=O)COc1c(/C=C\c2nc(O)c([N+](=O)[O-])c(=O)[nH]2)cccc1OC | -4 | 8 | 18 | i | -5
COc1cc(/C=C2\C(=N)N3N=CSC3=NC2=O)ccc1OS(=O)(=O)c1ccccc1[N+](=O)[O-] | u | 3 | 0 | i | 29*
COc1cccc(/C=C2\N=C(C3CCCCC3)OC2=O)c1OC | 60* | -1 | -3 | i | 0
O=C(CC(SCCO)c1ccc([N+](=O)[O-])cc1)c1ccco1 (configuration not stated) | -1 | 11 | 23* | i | 8
O=C(CC1Sc2ncnn2C1=O)Nc1ccc(Cl)cc1 (configuration not stated) | x | 3 | x | i | 30*
O=C(Cc1c(F)cccc1Cl)NCCCn1ccnc1 | 3 | 4 | -1 | i | 28*
CCOC(=O)C(=NC(C)CC)NNc1ccc(Br)cc1 (configuration not stated) | 3 | 6 | -5 | i | 30*
Oc1ccc(C[C@H]2CN([C@@H](Cc3ccc(O)cc3)CN3CCC[C@@H]3CN3C(=S)NC[C@@H]3Cc3ccccc3)C(=S)N2CCc2ccccc2)cc1 | 34 | x | 27* | x | x
COc1ccc(Br)cc1C1Nc2cccc3cccc(c23)N1 | 6 | -14 | 3 | i | 33*
Cc1ccc(C(=O)CC(C(=O)O)n2cncn2)cc1 (configuration not stated) | 4 | -5 | 2 | i | 26
COCCOC(=O)c1c(C)n(C)c2ccc(OC(=O)N3CCOCC3)cc12 | 0 | -4 | -2 | i | -3
CCCNC(=O)C/C(C)=N/NC(=O)C(=O)Nc1ccccn1 | 7 | -2 | -3 | i | 5
CCOc1cc(CNC2CCCC2)ccc1OCc1ccccc1Cl | 8 | -6 | 6 | + | -5
CC(CN1CCN(Cc2ccccc2)CC1)c1ccccc1 (configuration not stated) | 61* | 0 | -1 | i | -5
COCCN(C(=O)CSc1nc2ccccc2c(=O)n1C(C)COC)c1c(N)n(Cc2ccccc2)c(=O)[nH]c1=O (configuration not stated) | 42 | -3 | -4 | i | 2
S=c1[nH]nc(NC2CCCCC2)s1 | 2 | x | -14 | x | x
CCN(CC)c1c([N+](=O)[O-])c(=O)n(C)c2ccccc12 | 10 | -2 | -2 | i | -3
COc1ccc(/C(C)=N/Nc2nncc3ccccc23)cc1 | 15 | 10 | 2 | i | -1
SMILES | Exocytosis inh | Platelet DG rel | ABHD5-PLIN5 inh | Rce1 inh | M18AAP inhibitor
COc1ccc(-n2nnnc2CNC(=O)C2CC(=O)N(c3ccc(F)cc3)C2)cc1 (configuration not stated) | -5 | x | 1 | x | x
COc1cc(/C=C/C(=O)O)ccc1OS(=O)(=O)c1ccc(C)cc1 | 1 | 6 | -3 | i | -3
O=c1[nH]c2cc3c(cc2cc1CN(CCc1ccccc1)Cc1nnnn1C1CCCC1)OCCO3 | x | 50* | x | i | 0
COc1ccc(OC(C)C(=O)Nc2ccccc2F)cc1 (configuration not stated) | 0 | 1 | 1 | i | 3
CCCCCCCCCCOC(=O)Cn1c(COc2ccccc2OC)[n+](C)c2ccccc21 | 89* | 7 | 14 | i | -5
Cc1ccc2c(c1)NCCO2 | 3 | -1 | -2 | i | 22
O=C(CCN1C(=O)C2C3C=CC(C3)C2C1=O)Nc1c(F)cccc1F (configuration not stated) | -3 | 5 | 3 | i | -1
Cc1csc(N/N=C/c2ccc([N+](=O)[O-])cc2)n1 | -14 | -3 | -1 | i | -4
CSc1nc2c(c(-c3ccc(O)cc3)c1C#N)CCC2 | 0 | 63* | 2 | i | -2
CC1CCN(Cc2c(C(=O)N/N=C/c3cccc(C(F)(F)F)c3)nnn2-c2nonc2N)CC1 | 12 | 7 | 4 | + | 1
CCOc1ccccc1Nc1cc2n(c(=O)n1)CCc1cc(OC)c(OC)cc1-2 | -13 | 90* | 0 | i | 9
CCCCC[n+]1cccc2c3ccccc3ccc21 | 0 | 0 | 2 | + | -14
N#C/C(=C\c1ccc(N2CCOCC2)c([N+](=O)[O-])c1)c1nc2ccccc2[nH]1 | 2 | -1 | 0 | i | 2
O=S(=O)(Nc1ccc(-c2nc3ccccc3o2)cc1)c1ccccc1 | 1 | 3 | -2 | i | -6
CC(=O)O[C@@H]1[C@@]2(C)O[C@H]2CC[C@]23O[C@H]2[C@H](OC3=O)C2=C(C)C(=O)O[C@@]21O | -3 | 1 | 23* | i | -11
CCN(CC)C(=O)c1sc(N)c(C#N)c1C | -2 | 4 | 0 | i | -4
COc1ccccc1NC(=O)c1cc[n+](C)cc1 | -8 | -2 | 3 | i | -3
CCN1CCN(CC(O)COC(c2ccccc2)c2ccccc2)CC1 (configuration not stated) | 12 | 15 | 0 | i | -16
COc1ccc(/C=N/Nc2ccccn2)cc1O | -4 | 80* | 0 | i | 9
Cc1cc(NC(=O)c2ccccc2O)nc(C)n1 | -1 | -2 | -1 | i | 2
CCOC(=O)c1sc(=S)n(-c2ccc(C)cc2)c1N | 4 | 11 | -6 | i | 29*
S=C(Nc1ccc(N2CCOCC2)cc1)Nc1ccc2nc(-c3ccco3)c(-c3ccco3)nc2c1 | -2 | 0 | 2 | i | 44*
CCC(C)c1ccccc1NC(=O)COC(=O)CCc1cc(OC)c(OC)c(OC)c1 (configuration not stated) | -1 | 23 | 0 | i | 0
O=c1cc(-c2ccccc2Cl)oc2c(NS(=O)(=O)c3cccc4nsnc34)ccc(O)c12 | 14 | 0 | -8 | i | x
CCc1ccc(N=C2NC(=O)/C(=C/c3cc(OC)c(O)c(OC)c3)S2)cc1 | 13 | 1 | -2 | i | 28*
COc1ccc(C(O)c2ncc(-c3cccc(F)c3)[nH]2)cc1F (configuration not stated) | 12 | x | 7 | x | x
